Test results as given in PubChem BioAssay (NCI).
Compounds without any hit were thinned out: in the full panel of roughly 79,000, 15% have a hit. No stated cut-off is given here; in the data, active means growth inhibition above about 70%; inactive means the rest.

How the values were obtained:
[1] = NCI Yeast Anticancer Drug Screen. Data for the rad50 strain (AID 155);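 further: 0% = growth of vehicle-only cultures of the same strain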; details: S. cerevisiae rad50 strain growth inhibition; at 50.0 µM; active compounds read high
Summary of the method: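 Cells are treated with compound, grown, and their growth is then scored against vehicle-only cultures of the same repair-deficient yeast strain.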

[2] = NCI Yeast Anticancer Drug Screen. Data for the mec2-1 strain (AID 157); details: S. cerevisiae mec2-1 strain, at 50.0 µM, active compounds read high
Summary of the method: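 Strain: mec2-1 (DNA repair/cell cycle alteration). Compound exposure, then growth measured; inhibition expressed relative to vehicle.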

[3] = NCI Yeast Anticancer Drug Screen. Data for the sgs1 mgt1 strain (AID 161);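 further: 0% = growth of cultures given vehicle only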; details: S. cerevisiae sgs1 mgt1 strain, at 50.0 µM, active compounds read high
Summary of the method: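 Genetically altered yeast, compound exposure, growth inhibition relative to vehicle.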

[4] = NCI Yeast Anticancer Drug Screen. Data for the cln2 rad14 strain (AID 165);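 further: 0% = growth equal to vehicle treated cultures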; details: S. cerevisiae cln2 rad14 strain, at 50.0 µM, active compounds read high
Summary of the method: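 Compounds are applied to the cln2 rad14 yeast strain, and growth is then compared with that of vehicle-treated cultures to give inhibition.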

[5] = NCI Yeast Anticancer Drug Screen. Data for the bub3 strain (AID 167); details: S. cerevisiae bub3 mutant strain, at 50.0 µM, active compounds read high
Summary of the method: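 Part of a panel of yeast mutants defective in DNA damage repair or cell cycle regulation. Each strain is grown with compound, and inhibition is calculated relative to solvent-treated cultures.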

[6] = NCI Yeast Anticancer Drug Screen. Data for the mlh1 rad18 strain (AID 175); details: S. cerevisiae mlh1 rad18 strain growth inhibition; at 50.0 µM; active compounds read high
Summary of the method: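 Read-out is yeast growth inhibition, calculated against vehicle-only controls. The compound was applied to a strain engineered with DNA damage repair alterations.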

Measured: growth inhibition

CCCC(=O)c1cccs1
inactive: [1] 3.25% | [2] 9.85% | [3] 10.8% | [4] -11.3% | [5] -4.1% | [6] 11.9%

COc1ccc(Br)c(C=O)c1
inactive: [1] -10.1% | [2] -8.9% | [3] -5.65% | [4] 1.95% | [5] -7.45% | [6] -2.25%

Nc1ccn(C2CC(N)C(CO)O2)c(=O)n1 (stereo not drawn)
inactive: [1] 16.1% | [2] 7.15% | [3] 9.25% | [4] 19.8% | [5] 6.9% | [6] 32.4%

CCCCn1cnc2c(=O)[nH]cnc21
inactive: [1] 3.2% | [2] 2.25% | [3] -5.15% | [4] -14.8% | [5] 8.95% | [6] 2.3%

Nc1cc2c(cc1Cl)C(=O)c1ccccc1C2=O
inactive: [1] 32.4% | [2] 16.6% | [3] 9.75% | [4] -63.6% | [5] 38.4% | [6] 1.35%

CC(C)c1ncc([N+](=O)[O-])n1C
inactive: [1] -13.2% | [2] 2.9% | [3] -16.6% | [4] -30.1% | [5] 6.15% | [6] 8.75%

OCCNc1ccccc1
inactive: [1] 31.9% | [2] 11.4% | [3] 2.75% | [4] 11.1% | [5] 6.3% | [6] 9.7%

O=CNCCc1ccccc1
inactive: [1] 7.25% | [2] -9.05% | [3] 6.85% | [4] 5% | [5] 6.3% | [6] 2.35%

O=C1CSc2ccccc2N1
inactive: [1] -35% | [2] -8.45% | [3] 32% | [4] -12.7% | [5] 1.3% | [6] 11.2%

CCOC(=O)/C(C)=C\c1ccc(OC)c(OC)c1
inactive: [1] -2.15% | [2] -11.2% | [3] 25.9% | [4] -34% | [5] 18.4% | [6] 18.9%

COC1OC(C(O)C(O)CO)C(O)C(O)C1O (stereo not drawn)
inactive: [1] 14.3% | [2] -5.7% | [3] 11.8% | [4] -55.7% | [5] -3.65% | [6] 11.7%

Cc1cc(=O)n(Nc2ccccc2)c(O)c1C#N
inactive: [1] 3.45% | [2] -19% | [3] 0.3% | [4] 2.65% | [5] 5.6% | [6] 3.15%

Nc1cc2ccccc2c(O)c1O
inactive: [1] 32.1% | [2] 35% | [3] 39.1% | [4] 20.7% | [5] 38% | [6] 14.2%

O=S(=O)(O)c1cccnc1
inactive: [1] 12.4% | [2] 6% | [3] 10.7% | [4] -11.6% | [5] -2.25% | [6] 15.8%

CCCCNC(=O)c1ccc(OCC)cc1
inactive: [1] 12.2% | [2] 20.4% | [3] 33.3% | [4] -16.4% | [5] -8.85% | [6] -0.1%

Cn1c(=O)c2[nH]c(CC(=O)O)nc2n(C)c1=O
inactive: [1] 29.5% | [2] 11% | [3] 33.8% | [4] 22.8% | [5] 0.85% | [6] 24.1%

COc1ccc(Nc2cc(Cl)ccc2C(=O)O)cn1
inactive: [1] 4.25% | [2] 0.6% | [3] -6.95% | [4] 17.9% | [5] 5.3% | [6] -4.55%

CCOC(=O)c1ccc(NC(C)=O)o1
inactive: [1] -10.3% | [2] 11.3% | [3] -3.35% | [4] -23.1% | [5] -5.35% | [6] 11.1%

COc1cc(OC)c(NC(=O)C(Sc2nc(C)cc(C)c2C#N)c2ccccc2)cc1Cl (stereo not drawn)
inactive: [1] -6.3% | [2] -19.9% | [3] -4.95% | [4] 22.2% | [5] 1.6% | [6] 5.9%

CC(=O)CSc1ncnc2nc[nH]c12
inactive: [1] 0.1% | [2] 2.8% | [3] -0.5% | [4] -5.5% | [5] 5.85% | [6] -5.3%

COC(=O)c1cccc([N+](=O)[O-])c1
inactive: [1] -11.3% | [2] -5.7% | [3] -4.7% | [4] -31.3% | [5] -0.4% | [6] -9.9%

CC(CO)(CO)C(=O)O
inactive: [1] 4.35% | [2] -31.4% | [3] -11.6% | [4] 21.3% | [5] -14% | [6] 10.1%

CCCCN(C(=O)CC)c1ccccc1
inactive: [1] 23.7% | [2] -29.8% | [3] 9.5% | [4] -22.4% | [5] -12.9% | [6] -62.5%

CC(C)(C)[Si](C)(C)OCC1OC(n2cnc3c(N)ncnc32)CC1OS(C)(=O)=O (stereo not drawn)
inactive: [1] -17% | [2] -21.6% | [3] 0.75% | [4] -3.15% | [5] 5.3% | [6] 0.5%

O=C(CCCl)OCCOc1ccccc1
inactive: [1] -9.85% | [2] 4.3% | [3] -15.1% | [4] 21.9% | [5] -18.5% | [6] 6.55%

COc1ccc(NNS(=O)(=O)O)cc1
inactive: [1] 1.45% | [2] 4.7% | [3] 21.7% | [4] -10.8% | [5] -1.65% | [6] 4%

Cc1cc(C(=O)c2ccccc2)cc(C)c1O
inactive: [1] 12.2% | [2] -3.35% | [3] 12.8% | [4] 5.2% | [5] -0.4% | [6] 30.4%

Nc1ncnc(Nc2ccccc2)n1
inactive: [1] -6.05% | [2] -28.1% | [3] -4.1% | [4] 15.1% | [5] -5.8% | [6] 7.1%

C1=NCCc2ccccc21
inactive: [1] 0.55% | [2] 3% | [3] -8.25% | [4] -19.9% | [5] 2.05% | [6] 15.2%

CC(c1ccccc1)N1C(=O)CSC1=S (stereo not drawn)
inactive: [1] 37.1% | [2] 30.5% | [3] 22.8% | [4] 35.8% | [5] 53.6% | [6] 52.1%

Cc1ccc(C(C)C)c(OCC(=O)O)c1
inactive: [1] 15.4% | [2] 12% | [3] 24.2% | [4] 8.65% | [5] -6.85% | [6] 25.6%

CC(C)=CCC[C@@H](C)[C@H]1CC[C@@]2(C)C3=C(CC[C@]12C)[C@@]1(C)CC[C@H](O)C(C)(C)[C@@H]1CC3
inactive: [1] 12.7% | [2] -24.8% | [3] 21.8% | [4] 9.85% | [5] 11.7% | [6] -7.3%

O=S(=O)(OCCOS(=O)(=O)c1ccccc1)c1ccccc1
inactive: [1] 31.9% | [2] 1.45% | [3] -0.9% | [4] -27.9% | [5] -9.1% | [6] 50.7%
